Screening data deposited in PubChem BioAssay by several laboratories.
MazF activator: activators of E. coli MazEF toxin-antitoxin RNase, primary screen, biochemical, fluorescence, uHTS. Endoribonuclease toxin MazF (Escherichia coli (strain K12)), P0AE70. hit rate 0.32% among 350,000. AID 504720, 2011. activation, % at 20 µM. FAM/BHQ RNA-DNA oligo cleavage fluorescence, 5 h; in the data active = activation above about 50%
Target sequence (P0AE70 whole entry, looked up): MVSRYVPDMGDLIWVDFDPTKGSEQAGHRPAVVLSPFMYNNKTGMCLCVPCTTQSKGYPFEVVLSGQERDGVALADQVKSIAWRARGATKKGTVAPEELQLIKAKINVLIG
3CLpro inhibitor: SARS-CoV 3CLpro protease inhibitors, primary screen, biochemical, quenched FRET; Replicase polyprotein 1ab (Severe acute respiratory syndrome coronavirus), P0C6X7; recombinant SARS-CoV 3CLpro, quenched FRET peptide cleavage; inhibition, % at 6 µM; hit rate 0.14% among 290,000; in the data active = inhibition above about 12%
PriA SSB inh: inhibitors of Klebsiella pneumoniae PriA binding to SSB C-terminal tail, primary screen, biochemical, AlphaScreen. hit rate 0.6% among 430,000. PriA–SSB C-terminal tail interaction (Klebsiella pneumoniae). inhibition, % at 33 µM. AlphaScreen SSBct-PriA binding, biotinylated peptide; in the data active = inhibition mostly above about 37%, no sharp cut-off; inactive = mostly below about 20%
Yp Topo-I inh: Yersinia pestis topoisomerase I inhibitors, primary screen, biochemical, cleavage product accumulation, plate reader, single point. hit rate 0.064% among 360,000. Y. pestis Topo-I cleavage product accumulation. AID 504884, 2011. DNA topoisomerase I (Yersinia pestis CO92). activity, % at 10 µM; in the data active = activity above about 50%, passing the limit was not always enough
Numbers stand for hits; . = inactive; / = no result given; + = active, no number; ! = repeats disagree. Most compounds without a hit are left out; they make up all but 0.9% or so of the library.

SMILES | MazF activator | 3CLpro inhibitor | PriA SSB inh | Yp Topo-I inh
Cc1ccc2nc(NC(=O)C3CCN(c4ccc(-c5cccs5)nn4)CC3)sc2c1 | / | / | . | /
O=C(/C=C/c1ccc(Br)o1)/C=C/c1ccc(Br)o1 | / | / | 39 | /
c1cnc2c(SSc3cccc4cccnc34)cccc2c1 | / | / | . | /
CC1=CC(C)[C@H](C=Nn2c(=O)[nH]c3c([nH]c4ccc(C)cc43)c2=O)C(C)C1 (some centres not stated) | / | / | . | /
CCC(C)NC(=O)Cn1nc2ccc(SCc3ccc(Cl)cc3)nn2c1=O (configuration not stated) | / | / | . | /
Cc1ccc(S(=O)(=O)CCc2nnc(NC(=O)c3ccccn3)s2)cc1 | . | . | 85.5 | .
Cc1c(N=Cc2c(O)n(C)c(=O)c3ccccc23)c(=O)n(-c2ccccc2)n1C | 300 | . | . | .
O=C1CC(c2ccc(O)c(O)c2)Oc2c1ccc(O)c2O (configuration not stated) | 53 | / | . | .
CCN(CC)c1ccc(Nc2nc(-c3cccnc3)cs2)cc1 | . | . | 41.2 | .
Cn1cccc1C(CNC(=O)c1ccc2c(c1)OCO2)N1CCc2ccccc2C1 (configuration not stated) | / | / | 13 | /
COc1cccc(-n2ccnc2SCC(=O)Nc2cc(OC)ccc2OC)c1 | . | . | 46 | .
CC(C(=O)Nc1ccc([N+](=O)[O-])cc1)N1C(=O)c2ccccc2S1(=O)=O (configuration not stated) | / | / | . | /
Nc1n[nH]c(C(=O)N/N=C\c2cccs2)n1 | / | / | 50 | /
CCc1ccc(NC(=O)Nc2c[nH]c3ccccc23)cc1 | / | / | 38 | /
O=C(Nc1ccccc1-c1cn2ccsc2n1)c1ccc(Cn2ccnc2)cc1 | / | / | 39.0 | /
Oc1cccc2c(-c3nn[nH]n3)ccnc12 | . | / | 54 | .
Cc1nc2cc(=O)[nH]n2c(C)c1CCC(=O)O | / | / | . | /
C=CCn1c(O)c(N=Nc2c(C)n(C)n(-c3ccccc3)c2=O)c(=O)[nH]c1=S | . | . | . | .
O=C(c1cccc(F)c1)N1CCN(c2cc(N3CCCCC3)c(F)cc2[N+](=O)[O-])CC1 | . | . | 42 | .
Cc1cc2ccccc2n1CCNC(=O)COc1ccccc1 | . | / | 49 | .
Cc1cccc(CC(=O)Nc2ccc3c(c2)N(C)C(=O)C(C)(C)CO3)c1 | / | / | . | /
COc1ccc(CN2C(=O)CSC2=N/N=C/c2ccccc2)cc1 | / | / | . | /
CC(C)c1ccc(NC(=O)Nc2c[nH]c3ccccc23)cc1 | / | / | 39 | /
CCCCn1c(NS(=O)(=O)c2ccccc2)c(S(=O)(=O)c2ccc(C)cc2)c2nc3ccccc3nc21 | . | . | 58 | .
Cn1c(-c2ccc(Br)cc2)cnc1SCc1ccccc1 | / | / | 67.0 | /
SMILES | MazF activator | 3CLpro inhibitor | PriA SSB inh | Yp Topo-I inh
O=C(CSc1ccc(-c2ccc(-n3cccn3)cc2)nn1)NCc1ccc(F)cc1 | / | / | . | /
O=C(CC(NCCOCCO)C(=O)O)Nc1ccc(F)cc1 (configuration not stated) | / | / | . | /
Nc1cccc(Nc2ccccc2)c1 | . | . | . | .
Cn1cccc1/C=C1\SC(=O)N(c2ccccc2)C1=O | 88 | . | . | .
Cc1cc(C(=O)Nc2c3c(nn2C)CCC3)n(C)n1 | / | / | . | /
COc1ccc(/C=c2\s/c(=C/C(=O)c3ccc(C)cc3)[nH]c2=O)c(OC)c1 | + | . | / | .
N#Cc1nc(-c2ccccc2F)oc1N1CCCCC1 | . | . | . | .
CC(NC(=S)Nc1cccc(F)c1)C(c1cccs1)N1CCN(c2ccc(F)cc2)CC1 (configuration not stated) | / | / | . | /
COc1ccc(Cl)cc1C(=O)NCCCc1ccc(N(C)C)cc1 | / | / | . | /
Nc1ccc(S(=O)(=O)NC2=NCCCCC2)cc1N | . | . | . | .
O=C(Nc1ccc(OC(F)(F)F)cc1)Nc1c[nH]c2ccccc12 | / | / | . | /
NC(=O)c1cccc2ccccc12 | . | . | . | .
COc1ccccc1CNc1ccc(CNc2ncn[nH]2)cc1 | . | . | . | .
COCCN1CCCc2ccc(NS(=O)(=O)c3ccc(C(C)(C)C)cc3)cc21 | / | / | 39.0 | /
COc1cn2c(cc1=O)C(=O)N(CCNC(=O)CC(c1ccccc1)c1ccccc1)CC2 | / | / | . | /
CCc1ccc(S(=O)(=O)/N=C2\C=C(Nc3ccc(O)cc3)C(=O)c3ccccc32)cc1 | . | . | / | .
COc1ccc(CN2CCN(C(C)C(=O)N(C)Cc3cccc(F)c3)CC2)cc1OC (configuration not stated) | . | . | 52 | .
OC(CNCC1CCCO1)COc1ccc(OCC(O)CNCC2CCCO2)cc1 (configuration not stated) | 160 | . | . | .
CCN1C=CC=C/C1=C(/C#N)c1nc(-c2ccccc2)cs1 | / | / | 108 | /
[O-]/C(=C(\C(=S)Nc1ccc(SC(F)F)cc1)[n+]1cccc(CO)c1)c1ccc(Cl)s1 | . | . | / | 61
